An excerpt weighted towards active compounds, which were near 1.7% of everything screened.
EBV gp42 inh: blocks Epstein-Barr virus glycoprotein 42 binding; actives 0.42% (n = 220,000); Fluorescence polarization binding assay, mP read-out; inhibition, % (tested at 21.74 µM); Q1HVG2; in the data active means inhibition above about 50%
PABP polyA inh: blocks human PABP binding to poly(A) RNA | P11940 | fluorescence polarization | calls only at 35 µM | actives 1% (n = 290,000) | AID 2014;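 further: calls also rest on retests at 20 µM and on dose response follow-up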
eIF4H FP inh: inhibitors of RNA binding by human eIF4H | eIF4H fluorescence polarization binding assay | inhibition, % at 35 µM | actives 0.94% (n = 290,000) | AID 2012;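 further: calls also rest on retests at 20 µM and on dose response follow-up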
PABP1 MLLE inh: blocks PAM2 peptide binding to the PABP1 MLLE domain; actives 0.36% (n = 360,000); inhibition, % at 20 µM; GST-MLLE / FITC-PAM2 fluorescence polarization; in the data active means inhibition above about 35%, passing the limit was not always enough;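 further: plate controls were DMSO wells with GST-MLLE for no effect and wells lacking GST-MLLE protein for full effect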
eIF4E-4G inh: inhibitors of eIF4E and eIF4G interaction in translation initiation; P63073+Q04637; TR-FRET eIF4E-eIF4GI(517-606) binding, 2 h; inhibition, % at 21.7 µM; actives 0.37% (n = 220,000); AID 782;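 active means inhibition above about 30%, limit read from the data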;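 further: 0% = full FRET control wells and 100% = background wells lacking eIF4GI fragment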
Starred values were filed as active, the others as inactive; i = inactive; ? = inconclusive; . = no result shown; + = active, no number; [ ] = dose if it differs, or a comment. Unless noted, how the calls were made is not given here.

SMILES	EBV gp42 inh	PABP polyA inh	eIF4H FP inh	PABP1 MLLE inh	eIF4E-4G inh
O=C(O)C1Nc2c(C(=O)N3CCOCC3)cccc2C2C=CCC12 (configuration not stated)	-3	+	99*	31	17
CCOC(=O)CC(NC(=O)Cc1ccc(F)cc1)c1ccccc1Cl (configuration not stated)	-8	i	-6	-10	4
Cc1ccc2cc([N+](=O)[O-])ccc2n1	-44	i	-7	11	3
Cc1ccc(NC(=O)c2c3c(nc4ccccc24)CCC3)cc1S(=O)(=O)N(C)C	-2	i	72*	-19	22
CCOC(=O)C1CCN(C(=O)c2ccccc2NC(=O)C2=C(C)OCCS2)CC1	.	i	-7	14	.
CCCOc1ccc(-c2csc3nc[nH]c(=O)c23)cc1	.	i	-2	-4	.
O=C1CCn2c1c(O)c1ccccc1c2=O	.	.	.	45*	.
COc1cc(CC(=O)NCCc2ccc(S(N)(=O)=O)cc2)cc(OC)c1OC	-10	i	-2	-4	81*
N=c1oc2c3c4c(cc2cc1C(=O)Nc1ccccc1)CCCN4CCC3	-67	?	?	106	0
CCOC(=O)C1=C(CSc2nc(-c3ccncc3)ccc2C#N)OC(N)=C(C#N)C1c1cccnc1 (configuration not stated)	6	+	120*	1	2
CCCCCC1CCC(C(=O)O)CC1 (configuration not stated)	2	i	-1	0	-5
C=CCn1c(SCc2cc(=O)n3ccsc3n2)nnc1C1CCCCC1	-20	+	73*	-32	-3
Cc1c(C)n(O)c2ccc3nonc3c12	-7	i	30	-7	-4
COCCN1CCN(C(=O)c2cc(COc3ccc(Cl)cc3OC)on2)CC1	.	i	2	-5	.
O=C(Nc1ccon1)c1nc[nH]c1C(=O)N1CCN(c2ccccc2)CC1	.	.	.	-7	.
COc1ccccc1N1CCN(S(=O)(=O)c2ccc(-n3cnnn3)cc2)CC1	.	i	71*	10	.
COc1ccccc1Nc1nc2ccc(C)cc2cc1C#N	57*	i	-1	0	-2
Cc1ccc(S(=O)(=O)N(C)C)cc1-n1c(SCC(=O)N(C)C)nc2ccccc2c1=O	-12	+	52*	-13	-3
CCC(Oc1ccccc1)C(=O)OCC(=O)Nc1sccc1C(N)=O (configuration not stated)	.	.	.	11	.
COc1ccc2nc(NC(=S)N(C)C)sc2c1	-15	i	12	-38	41*[fluorescence artefact?]
O=C(CCN1C(=O)COc2ccccc21)NCc1ccco1	53*	i	0	4	-1
S=c1nc(-c2ccc(Cl)cc2)[nH][nH]1	-4	i	-8	21	-5
O=C(Nc1ccc2nc3ccccc3nc2c1)c1ccccc1	73*	i	14	12	-5
COc1ccc(-n2ncc3c2CC(C)(C)CC3NC(=O)c2ccc(OC)o2)cc1 (configuration not stated)	.	i	-11	8	.
O=C(C1=NN(c2ccccc2)C2C(=O)N(c3ccc(Cl)cc3)C(=O)C12)c1ccccc1 (configuration not stated)	67*	i	?	13	1
SMILES	EBV gp42 inh	PABP polyA inh	eIF4H FP inh	PABP1 MLLE inh	eIF4E-4G inh
O=C(O)c1cc(N=Nc2c(O)ccc3ccccc23)cc(C(=O)O)c1	-26	i	-7	-40	2
C=CCn1c(SCC(=O)c2cc(C)n(C)c2C)nnc1-c1ccncc1	5	i	83*	-8	-1
O=C1ON=C(c2ccccc2)/C1=C/c1ccc(O)c(O)c1	.	+	51	-69	.
COc1ccccc1CNS(=O)(=O)c1ccc(N2CCCC2)cc1Br	.	.	.	-5	.
C=CCOn1c(=O)c(-c2cc3ccccc3o2)[n+]([O-])c2ccccc21	-12	+	58*	1	3
Cn1c(NCCc2ccncc2)nc2cc(-c3ccccc3)sc2c1=O	.	.	.	-7	.
CCCNC(=O)C(Cc1ccccc1)NC(=O)c1ccc(C(F)(F)F)cc1 (configuration not stated)	.	.	.	-6	.
CCOc1ccc2[nH]c(=O)c(CN(C(=O)N3CCOCC3)C3CC3)cc2c1	.	i	-7	.	.
CC(C)CC1=NN2C(=N)/C(=C\c3coc4ccccc4c3=O)C(=O)N=C2S1	-8	i	?	i	-1

Bioassay records (PubChem BioAssay)
